Measured values from the supplement of paper PMC10981050.
“And” between values parts separate entries of the source, which are not always exact repeats. Equal values may be shown once. Where a name gives a salt, the structure may show the parent alone.

Assays:
Experiment in all cases: cell viability relative to vehicle control; higher = less cytotoxic
Settings in all cases: 10 µM
K562 = test system: K562
Summary of the method: (§1)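 CRISPR-edited SRSF2 P95 mutant and isogenic wild-type clones of four leukaemia lines were screened against Selleck bioactive, kinase and epigenetic probe libraries, with identity-inconsistent compounds removed. Compounds were acoustically dispensed into 384-well plates at a single 10 µM dose, with 2000 cells in 50 µL medium per well. After 48 h, supernatant was removed and CellTiter-Glo luminescence was read. Viability was expressed as percent of the on-plate DMSO vehicle control, analysed in Genedata Screener.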

MARIMO = test system: MARIMO
Summary of the method: as §1

MOLM14 = test system: MOLM14
Summary of the method: as §1

OCI-AML2 = test system: OCI-AML2
Summary of the method: as §1

| Compound | cell viability (K562; SRSF2 genotype: SRSF2 P95H/wt) | cell viability (K562; SRSF2 genotype: SRSF2 wt/wt) [%] | cell viability (MARIMO; SRSF2 genotype: SRSF2 P95H/wt) [%] | cell viability (MARIMO; SRSF2 genotype: SRSF2 wt/wt) [%] | cell viability (MOLM14; SRSF2 genotype: SRSF2 P95H/wt) [%] | cell viability (MOLM14; SRSF2 genotype: SRSF2 wt/wt) [%] | cell viability (OCI-AML2; SRSF2 genotype: P95H/wt) [%] | cell viability (OCI-AML2; SRSF2 genotype: wt/wt) [%] |
| --- | --- | --- | --- | --- | --- | --- | --- | --- |
| OC[C@H]1O[C@@H](Oc2ccc(O)cc2)[C@H](O)[C@@H](O)[C@@H]1O [Arbutin (Uva, p-Arbutin)] | 104% and 97.2% | 95.1 | 96.6 | 104 | 103 | 101 | 100 | 107 |
| O=S(=O)(NCCSSCCNS(=O)(=O)c1cc(Cl)ccc1Cl)c1cc(Cl)ccc1Cl | 80.6% and 84.4% | 69.5 | 61 | 72.4 | 53.8 | 48.8 | 51.9 | 52.5 |
| CCCCCCCCCCCCCCCc1cccc(O)c1C(=O)O [Anacardic Acid] | 88.9% and 86.6% | 84.8 | 81.7 | 86.7 | 86.3 | 82.9 | 87.5 | 83.5 |
| Cc1ccc(S(=O)(=O)Cc2nc(-c3ccc(C(=O)NCc4cccnc4)cc3)oc2C)cc1 | 30% and 20.2% | 26 | 21.2 | 37.2 | 12.1 | 2 | 5.44 | 5.6 |
| COc1cc(Nc2ncc(F)c(Nc3ccc4c(n3)NC(=O)C(C)(C)O4)n2)cc(OC)c1OC | 99.2% and 103% | 104 | 83.7 | 85.8 | 22.3 | 19.6 | 41.2 | 47.7 |
| COc1ccc2cc3[n+](cc2c1OC)CCc1cc2c(cc1-3)OCO2 [Berberine chloride] | 66.5% and 69.6% | 65.3 | 67.2 | 66.7 | 70.4 | 81.3 | 48.9 | 53.8 |
| CC(C)=CCCC(C)(O)C1CCC2(C)C1C(O)CC1C3(C)CCC(O)C(C)(C)C3CCC12C [(20S)-Protopanaxadiol] | 98% and 105% | 107 | 96.7 | 109 | 102 | 102 | 115 | 93.5 |
| COc1ccc2cc3[n+](cc2c1OC)CCc1cc2c(cc1-3)OCO2 [Berberine] | 65.6% and 74.1% | 72.6 | 67.3 | 62.1 | 75.4 | 81.8 | 52 | 53.8 |
| CCS(=O)(=O)Nc1ccc2[nH]c(O)c(C(=Nc3ccc(CN4CCCCC4)cc3)c3ccccc3)c2c1 [Hesperadin] | 19.5% and 24% | 15.9 | 5.46 | 9.42 | 0.94 | 0.3 | 5.95 | 9.44 |
| CCOC(=O)c1c2c3c(cccc3[nH]c1=O)C(=O)c1ccccc1-2 | 95.8% and 97.2% | 90.7 | 84 | 96.1 | 90.7 | 95.8 | 92.4 | 101 |
| OC(CN1CCN(c2cccc(Cl)c2)CC1)C(c1ccccc1)c1ccccc1 (stereo unspecified) | 84.9% and 91.9% | 91.3 | 84.2 | 90.6 | 86.9 | 94.5 | 86.9 | 89.1 |
| OCC(O)C(O)C(O)C(O)CO (stereo unspecified) [Allitol] | 111% and 98.4% | 111 | 107 | 101 | 108 | 103 | 109 | 99.3 |
| CCCCc1nc2cc(/C=C/C(=O)NO)ccc2n1CCN(CC)CC [SB939 (Pracinostat)] | 1.57% and 13.7% | 4.32 | 9.81 | 13.9 | 1.19 | 0.63 | 4.26 | 6.25 |
| CC1=CCC[C@H](C)C(=O)C[C@@H](C(C)C)C(=O)C1 [Curdione] | 93.2% and 88.9% | 83.8 | 93.8 | 90.8 | 91.2 | 87.5 | 91 | 87.2 |
| O=C(O)C(Cc1c[nH]c2ccccc12)N1C(=O)c2ccccc2C1=O (stereo unspecified) | 104% and 96.9% | 103 | 96.8 | 104 | 99.2 | 99.3 | 93.2 | 98.5 |
| COC(=O)N[C@H](C(=O)N1CCC[C@H]1c1ncc(-c2ccc(-c3ccc(-c4cnc([C@@H]5CCCN5C(=O)[C@@H](NC(=O)OC)C(C)C)[nH]4)cc3)cc2)[nH]1)C(C)C [Daclatasvir Digydrochloride] | 79.2% and 78.8% | 75.9 | 62.1 | 73.5 | 67.7 | 77.9 | 78.2 | 74 |
| COC(=O)c1ccc(O)c(C(=O)OC)c1 [Dimetghyl 4-Hydroxyisophthalate] | 100% and 93.1% | 99.4 | 95.2 | 98.7 | 97.3 | 100 | 90 | 96.6 |
| CN1CCC(=C2c3ccccc3CCc3sccc32)CC1 [Pizotifen malate] | 89.7% and 97% | 95.2 | 76.9 | 83.8 | 76.5 | 90.1 | 81.4 | 83 |
| CC(=O)Nc1nc(-c2cccc(NS(=O)(=O)c3cccc4c(N(C)C)cccc34)c2)cs1 | 61.8% and 63.7% | 62 | 58.7 | 43.8 | 62.4 | 66.6 | 33.3 | 40.5 |
| CCCNCC(O)COc1ccccc1C(=O)CCc1ccccc1 (stereo unspecified) [Propafenone HCl] | 78.7% and 84.2% | 79.2 | 66.1 | 70.5 | 73.2 | 81.2 | 68.3 | 68 |
| Cc1[nH]c2ccccc2c1CCNC(=O)c1cccs1 | 92% and 93.8% | 100 | 90 | 97.2 | 106 | 99.4 | 94.5 | 97.4 |

| Compound | cell viability (K562; SRSF2 genotype: SRSF2 P95H/wt) | cell viability (K562; SRSF2 genotype: SRSF2 wt/wt) [%] | cell viability (MARIMO; SRSF2 genotype: SRSF2 P95H/wt) [%] | cell viability (MARIMO; SRSF2 genotype: SRSF2 wt/wt) [%] | cell viability (MOLM14; SRSF2 genotype: SRSF2 P95H/wt) [%] | cell viability (MOLM14; SRSF2 genotype: SRSF2 wt/wt) [%] | cell viability (OCI-AML2; SRSF2 genotype: P95H/wt) [%] | cell viability (OCI-AML2; SRSF2 genotype: wt/wt) [%] |
| --- | --- | --- | --- | --- | --- | --- | --- | --- |
| CC(C)C(=O)OCC(=O)[C@@]12O[C@H](C3CCCCC3)O[C@@H]1C[C@H]1[C@@H]3CCC4=CC(=O)C=C[C@]4(C)[C@H]3[C@@H](O)C[C@@]12C [Ciclesonide] | 57% and 55.7% | 62.1 | 63.6 | 68.9 | 41.4 | 41.6 | 25.5 | 59.6 |
| CC/C(=C(\c1ccccc1)c1ccc(OCCN(C)C)cc1)c1ccccc1 [Tamoxifen Citrate (Nolvadex)] | 82.2% and 76.4% | 93 | 80 | 74.3 | 74.5 | 81.8 | 69.7 | 74.5 |
| O=C(Nc1cc(C(F)(F)F)cc(C(F)(F)F)c1)c1cc(Cl)ccc1O | 5.29% and 8.22% | 5.97 | 19 | 18.3 | 10.3 | 8.64 | 2.4 | 8.72 |
| Cn1cc(-c2ccncc2)c(-c2ccc(OCc3ccc4ccccc4n3)cc2)n1 | 79.8% and 91.7% | 91.2 | 93 | 90.4 | 65 | 71.4 | 71.5 | 68 |
| OCCOCCN1CCN(C2=Nc3ccccc3Sc3ccccc32)CC1 [Quetiapine fumarate (Seroquel)] | 91.1% and 95.4% | 96.3 | 85.8 | 95.8 | 90 | 94.9 | 74.6 | 87 |
| N#CC(c1ccc(Cl)cc1)c1c(Cl)cc(-n2ncc(=O)[nH]c2=O)cc1Cl (stereo unspecified) [Diclazuril] | 101% and 88.5% | 85.2 | 83.8 | 94.7 | 84.4 | 86.3 | 91.3 | 80.8 |
| CCCC(CCC)C(=O)O[C@H]1C[C@H]2CC[C@@H](C1)[N+]2(C)C [anisotropine methylbromide] | 101% | 104 | 106 | 107 | 98 | 101 | 106 | 93.6 |
| Cc1cccc(-c2[nH]ncc2-c2ccc3ncccc3n2)n1 | 97.9% and 108% | 107 | 107 | 114 | 94.6 | 105 | 78.9 | 83.5 |
| CC(=O)OC1CC2CCC1(C)C2(C)C (stereo unspecified) [Bornyl acetate] | 109% and 107% | 114 | 107 | 107 | 98.8 | 104 | 110 | 107 |
| CCC/C=C1\OC(=O)C2=C1CCC=C2 [Ligustilide] | 84.1% and 83.7% | 85.5 | 60.9 | 65.6 | 52.7 | 49.4 | 64.8 | 63.9 |
| O=C(COc1cccc2c(=O)[nH]ccc12)c1ccccc1 | 89.7% and 93.9% | 98.9 | 94.6 | 88.4 | 102 | 98.5 | 88 | 84.1 |
| Cc1ncc(CO)c(CO)c1O [Pyridoxine] | 98.2% and 103% | 97.3 | 107 | 96.3 | 101 | 102 | 106 | 99.6 |
| C=C1CC[C@H]2C(=C)CC[C@H]3C(=C)C(=O)O[C@@H]3[C@@H]12 [Dehydrocostus Lactone] | 25.2% and 23.9% | 30.8 | 13.7 | 16.1 | 8.31 | 11.1 | 3.84 | 6.64 |
| CC(C)C[C@H](NC(=O)[C@H](Cc1ccccc1)NC(=O)c1cnccn1)B(O)O [Bortezomib (Velcade)] | 1.99% and 2.21% | 1.46 | 0.39 | 0.93 | 0.29 | 0.31 | 0.19 | 0.25 |
| CCCCCCCC(=O)N[C@H](CN1CCCC1)[C@H](O)c1ccc2c(c1)OCCO2 [Eliglustat (Tartrate)] | 95.2% and 103% | 99.4 | 91.1 | 89.7 | 90 | 99.9 | 94 | 97.1 |
| [Na+].[Na+].[Na+].[Na+].[Na+].[Na+].[O]=[W](=[O])([O-])[O-].[O]=[W](=[O])([O-])[O-].[O]=[W](=[O])([O-])[O-].[O]=[W](=[O])=[O].[O]=[W](=[O])=[O].[O]=[W](=[O])=[O].[O]=[W](=[O])=[O].[O]=[W](=[O])=[O].[O]=[W](=[O])=[O].[O]=[W](=[O])=[O].[O]=[W](=[O])=[O].[O]=[W](=[O])=[O] [SodiuM Metatungstate] | 103% and 109% | 106 | 121 | 106 | 103 | 109 | 88.9 | 93.5 |
| O=C(O)c1ccc2c(c1)nc(Nc1cccc(Cl)c1)c1ccncc12 [cx-4945 (Silmitasertib)] | 49.9% and 60.1% | 63.7 | 49.7 | 47.3 | 26.9 | 34 | 5.84 | 22.2 |
| CC/C(=C(/c1ccc(/C=C/C(=O)O)cc1)c1ccc2[nH]ncc2c1)c1ccc(F)cc1Cl [Brilanestrant (GDC-0810, ARN-810)] | 100% and 106% | 96.2 | 102 | 95.1 | 86.8 | 92.3 | 96.9 | 102 |
| C[C@@H](C(=O)Nc1ccc(Cl)cc1)C1CCC(c2ccnc3ccc(F)cc23)CC1 (stereo partly specified) | 77% and 77.9% | 69.6 | 81 | 70.5 | 61.9 | 76.4 | 56.8 | 54.5 |
| CN1CCN2c3ccccc3Cc3ccccc3C2C1 (stereo unspecified) [Mianserin HCl] | 92.5% and 97.9% | 92.2 | 83.7 | 86.5 | 93.5 | 97.8 | 91.2 | 86.4 |
| COc1ccc(-c2cc(=O)c3c(OC)c(OC)c(OC)c(OC)c3o2)cc1OC [Nobiletin (Hexamethoxyflavone)] | 94.6% and 90.6% | 92.6 | 79.1 | 82.1 | 83.3 | 81.3 | 74.5 | 81.5 |
